Assay outcomes from PubChem BioAssay.
mHtt clearance – mutant huntingtin protein clearance | HeLa Exon1htt(103Q)mCFP, aggregate imaging; zero = plate's median compound well | 47,000 tested, 0.42% active | inhibition, % at 1.5 µM;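 active = inhibition of aggregate fluorescence above about 70%, also judged a hit by eye on the cell image, limit read from the data, passing the limit was not always enough; inconclusive = no rule stated for this call; inactive = not judged a hit on image review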;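 also: cells exposed to compound for three days before fixation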
SK-BR-3 tox 24h – SK-BR-3 proliferation inhibitors | viability, % at 10 µM | 41,000 tested, 0.47% active | AID 847 | SK-BR-3 viability, CellTiter-Glo ATP luminescence, 24 h; stronger effect = lower value;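 active = viability at or below the median of all test compounds minus 3 SD, in both replicates if run twice, cut at about 45% in these data; inconclusive = duplicate replicates that disagree with each other; inactive = viability above that cutoff in every replicate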;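 also: 100% = median untreated cell wells and 0% = median positive control drug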
HER2 expr 66K – inhibitors of human Her2 kinase expression | AID 645 | 65,000 tested, 0.69% active | HER2 level % of control, % at 10 µM | SKBR-3 HER2 protein level, AlphaScreen, 18-24 h; stronger effect = lower value;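 active = HER2 level under 5% of the carrier-only control; inconclusive = no clear call, values can overlap the other calls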;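 also: 100% = DMSO carrier and 0% = 500 nM PU-H71 HSP90 inhibitor; lower value means stronger loss of Her2 protein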
Target sequence (P04626 whole entry, looked up): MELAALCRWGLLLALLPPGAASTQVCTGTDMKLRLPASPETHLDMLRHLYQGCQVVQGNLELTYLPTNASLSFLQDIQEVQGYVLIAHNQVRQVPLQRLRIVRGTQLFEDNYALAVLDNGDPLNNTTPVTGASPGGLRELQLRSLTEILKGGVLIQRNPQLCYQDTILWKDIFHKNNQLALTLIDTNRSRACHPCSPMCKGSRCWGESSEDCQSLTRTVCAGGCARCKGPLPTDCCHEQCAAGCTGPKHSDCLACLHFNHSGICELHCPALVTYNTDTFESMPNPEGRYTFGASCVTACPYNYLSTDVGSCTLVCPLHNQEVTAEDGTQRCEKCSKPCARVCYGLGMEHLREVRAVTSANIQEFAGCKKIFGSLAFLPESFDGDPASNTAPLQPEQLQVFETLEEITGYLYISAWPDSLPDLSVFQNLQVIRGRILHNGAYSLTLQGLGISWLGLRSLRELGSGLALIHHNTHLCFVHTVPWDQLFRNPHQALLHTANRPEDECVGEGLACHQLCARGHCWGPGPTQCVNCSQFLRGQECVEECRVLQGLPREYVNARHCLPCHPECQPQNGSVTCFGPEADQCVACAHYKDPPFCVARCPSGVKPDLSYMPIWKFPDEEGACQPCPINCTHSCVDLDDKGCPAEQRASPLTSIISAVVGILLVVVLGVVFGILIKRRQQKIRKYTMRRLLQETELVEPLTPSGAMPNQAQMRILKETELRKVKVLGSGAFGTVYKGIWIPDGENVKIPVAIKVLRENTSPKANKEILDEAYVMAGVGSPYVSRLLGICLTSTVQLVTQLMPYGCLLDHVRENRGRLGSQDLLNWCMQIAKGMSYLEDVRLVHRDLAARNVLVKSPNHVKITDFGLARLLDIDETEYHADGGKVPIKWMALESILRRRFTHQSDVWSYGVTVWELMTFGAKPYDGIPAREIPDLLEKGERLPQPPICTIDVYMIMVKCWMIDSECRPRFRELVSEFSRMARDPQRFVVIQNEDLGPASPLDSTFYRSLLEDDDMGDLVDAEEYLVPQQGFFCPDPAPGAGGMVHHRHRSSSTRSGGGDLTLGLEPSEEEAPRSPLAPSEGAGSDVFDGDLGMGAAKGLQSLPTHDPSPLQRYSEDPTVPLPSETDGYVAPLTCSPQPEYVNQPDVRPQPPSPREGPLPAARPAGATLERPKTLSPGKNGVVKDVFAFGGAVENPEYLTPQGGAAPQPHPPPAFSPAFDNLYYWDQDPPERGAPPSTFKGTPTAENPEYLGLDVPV
An asterisk follows results filed as active; ? = inconclusive; · = not tested or not shown. Shown are actives, neighbours in structure and some others; about 0.97% of the full set was active somewhere.

SMILES	mHtt clearance	SK-BR-3 tox 24h	HER2 expr 66K
COc1ccc(C(=O)CCN2CCCCCC2)cc1	56	110	23
Cn1nc(-c2ccccc2)c2nc3ccccc3nc21	17	86	65
COc1cc(C2c3c(oc4c(C)cc(C)cc4c3=O)C(=O)N2Cc2cccnc2)ccc1O (configuration not stated)	·	35*	80
Cc1ccc(O)c(/C=N/NC(=O)C2=NNC(c3ccccc3)(c3ccccc3)C2)c1	71*	·	·
Cc1oc(-c2ccc(Cl)cc2)nc1CN1CCC(C(=O)NCCCN2CCOCC2)CC1	·	·	106
Cc1cc(-n2c(C)cc(C(=O)CSc3nnnn3-c3ccc(Cl)cc3)c2C)no1	20	·	-7.5*
COc1ccc(OC)c(-n2c(C)nc3cc(C(=O)O)ccc32)c1	74*	·	117
COC(=O)c1cc(Br)c(=O)n(Cc2ccc(OC)c(OC)c2)c1	-193	96	94
CCCCS(=O)CC(COCc1ccccc1)OC(=O)CSc1nc(C)cc(C)n1 (configuration not stated)	·	94	111
CCC(CC)C1C(C#N)=C(N)Oc2n[nH]c(C)c21 (configuration not stated)	·	90	132
CCOC(=O)c1sc2nccc(N(C)C)c2c1N=CNOCc1ccccc1	20	·	·
Cc1c(O)c(CN2CCCC(C)C2)cc2c3c(c(=O)oc12)CCC3 (configuration not stated)	·	84	123
Cn1cccc1C(C(=O)NC1CCCCC1)N(C(=O)Cc1cccs1)c1ccc2c(c1)OCCO2 (configuration not stated)	·	85	80
O=C(CSC1=NCCS1)Nc1nc2c(s1)CCCC2	·	42*	66
CN(C)C=Nc1nonc1-c1ncn[nH]1	28	114	116
O=C(N1CCOCC1)N1CCCC(c2nc(-c3cccs3)no2)C1 (configuration not stated)	50	·	131
CCC(=O)Nc1ccc(-c2nc(-c3ccccc3)n(CC(=O)N3CCCCC3)n2)cc1	·	·	111
CC(C)Oc1ccc(CNC(=O)Cn2c(=O)oc3ccccc32)cc1	-112	·	·
COc1ccc2c(C)nc(Nc3nc(C)cc(=O)[nH]3)nc2c1	·	91	86
OC1(c2ccccc2)C/C(=N\n2cnnc2)C=C1c1ccccc1 (configuration not stated)	·	92	92
CC(=O)NN1C(=O)c2ccc(Oc3cccc([N+](=O)[O-])c3)cc2C1=O	13	·	·
CCC(=O)N1CCN(c2ccc(NC(=O)c3cc4ccccc4o3)cc2Cl)CC1	·	91	85
Nc1nc(SCC(=O)N2CCCc3ccccc32)[nH]c(=O)c1-c1ccccc1	70*	109	110
Cc1ccc(C(=O)C(C)Oc2cccc(NC(=O)c3ccco3)c2)cc1 (configuration not stated)	11	·	·
O=C(CSc1nc2c(cnn2-c2ccc(F)cc2)c(=O)[nH]1)N1CCCc2ccccc21	-47	90	50
SMILES	mHtt clearance	SK-BR-3 tox 24h	HER2 expr 66K
Nn1c(=O)c2ccccc2n2c(SCc3ccccc3)nnc12	80*	91	75
CCc1ccc(-c2nc(CN3CCC(C(=O)N4CCN(c5ccccn5)CC4)CC3)c(C)o2)cc1	·	·	102
CCn1c2ccccc2c2cc(N)ccc21	·	112	93
CCN1C(=O)c2cccc3c(NC(=O)c4ccc(S(=O)(=O)N(C)C)cc4)ccc1c23	·	79	75
Cc1ccc(S(=O)(=O)CCC(=O)c2ccc(O)cc2O)cc1	·	96	-7.3*
CCOC(=O)c1[nH]cc(-c2ccccc2)c1N1CCOCC1	·	98	99
CCCn1c(SCC(=O)Nc2sc(C)c(C)c2C(=O)OC)nc2c1c(=O)n(C)c(=O)n2C	·	90	110
O=S(=O)(CC(CN1CCCC1)N1CCCC1)c1ccc2ccccc2c1 (configuration not stated)	-51	96	-13*
CCOC(=O)c1cccc(NC(=O)CNC(=O)C2CCCCC2)c1	·	103	104
CS(=O)(=O)N(CC(=O)N1CCCCCC1)c1ccccc1	·	·	108
CCC(C)C(=O)Nc1nc(C)c(-c2csc(Nc3cc(OC)ccc3OC)n2)s1 (configuration not stated)	24	·	·
Cc1cc(NC(=O)CNC(=O)C2CCCCC2)no1	·	·	-20*
COc1ccc([C@@H]2[C@H]3CN(C(C)=O)CC=C3C(C#N)=C(N)C2(C#N)C#N)c2ccccc12	·	81	-0.8*
CC(O)c1cc2c(cc1NC(=O)c1cnn3c1NC(c1ccco1)CC3C(F)(F)F)OCO2 (configuration not stated)	·	76	·
CCOC(=O)N1CCC(n2c(=S)[nH]c3cc(OC)c(OC)cc3c2=O)CC1	-10	·	80
COc1ccc(-n2c(C)nc3cc(C(=O)N4CCOCC4)ccc32)cc1	·	80	79
COc1ccc(C(=O)c2no[n+]([O-])c2C(=O)c2ccc(OC)cc2)cc1	-26	75	-22*
O=C(c1cccc(F)c1)N1CCN(Cc2ccco2)CC1	·	·	131
O=C(NCCc1ccccc1)c1cnn2c(C(F)F)cc(C3CC3)nc12	·	93	80
CCC(C)[C@@H](NC(=O)OC(C)(C)C)c1nnc(S(=O)(=O)Cc2cccc(C)c2)o1 (some centres not stated)	18	21*	-17*
CCc1cc(C(=O)Cc2ccc(F)cc2)c(O)cc1O	·	87	82
CCC(C)C(=O)Nc1nc(C)c(-c2csc(Nc3cc(Cl)ccc3OC)n2)s1 (configuration not stated)	72*	·	·
O=C(c1cc2ccccc2oc1=O)N(Cc1ccco1)CC1CCCO1 (configuration not stated)	27	109	100
CC(C)(C)CC(=O)N1CCC(c2nc3c(nnn3Cc3c(F)cccc3Cl)c(=O)[nH]2)CC1	·	67	58
CCCCC(C(=O)O)C(C)CC(=O)Nc1cccc(C(=O)O)c1 (configuration not stated)	·	101	-22*
SMILES	mHtt clearance	SK-BR-3 tox 24h	HER2 expr 66K
S=C1NCCOCCOCCOCCN1	17	·	·
O=C(CCC(=O)N1CCCC1)Nc1nnc(C(F)(F)F)s1	·	88	97
CCC(C)(C)C1CCC2(CC1)NC(CO)(CO)CO2 (configuration not stated)	7	·	·
CCCCOCCCNC(=O)N[C@H](C(=O)OC)C(C)C	-2	95	77
COc1ccc(-n2cnnc2SCC(=O)c2cc(C)n(Cc3cccs3)c2C)cc1	35	·	-21*
Cc1[nH]nc2c1C(C1CC=CCC1)C(C#N)=C(N)O2 (configuration not stated)	·	83	-10*
CCOc1cc(-c2noc(-c3ccncc3)n2)cc(Br)c1OC	·	29*	96
C(=N/n1c2ccccc2c2ccccc21)/c1ccco1	6	·	1.7*
CCC(C)NC(=O)CSC1=Nc2ccccc2C2=NC(CC(=O)NCc3ccccc3)C(=O)N12 (configuration not stated)	-77	·	116
COCCCN1C(=O)C(O)=C(C(C)=O)C1c1cccc(F)c1 (configuration not stated)	-12	77	-16*
CC(C)n1c(SCc2ccc(Cl)cc2)nc2c1c(=O)[nH]c(=O)n2C	19	76	-55*
Cc1c(NC(=O)c2c(F)c(F)c(F)c(F)c2F)c(=O)n(-c2ccccc2)n1C	·	91	87
